Compound activity as filed in PubChem BioAssay.
PHOSPHO1 inh: blocks human PHOSPHO1 phosphatase activity | Q8TCT1 | recombinant PHOSPHO1, absorbance phosphatase assay | inhibition, % at 13.3 µM | actives 1.1% (n = 290,000) | AID 1565; in the data active means inhibition above about 60%
Cardio protect: modulators protecting cardiomyocytes from myocardial damage; H9c2 cardiomyocytes, H2O2 injury protection, ATPLite, 2 h; actives 0.63% (n = 360,000); AID 588492; protection from H2O2 cell death, % at 20 µM;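 active means compounds giving at least 50% protection of heart cells from peroxide-induced death in the single-dose screen, raw or plate-pattern-corrected value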;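 further: 0% = DMSO wells with peroxide and 100% = DMSO wells without peroxide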
Cl transport mod: modulators of human KCC2 chloride dependent transport. Q9H2X9. KCC2 cells, thallium flux FluoZin-2 fluorescence. B-score of Tl+ flux slope (higher = more flux/activation; lower = inhibition) at 10 µM. actives 2.2% (n = 190,000). AID 1456;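 active means thallium flux slope and its plate-corrected score both differing from the plate sample mean at a set confidence after two filtering rounds, in either direction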;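 further: slope of fluorescence scaled to starting intensity during 10 to 20 s after thallium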
Target sequence (Q9H2X9 whole entry, looked up): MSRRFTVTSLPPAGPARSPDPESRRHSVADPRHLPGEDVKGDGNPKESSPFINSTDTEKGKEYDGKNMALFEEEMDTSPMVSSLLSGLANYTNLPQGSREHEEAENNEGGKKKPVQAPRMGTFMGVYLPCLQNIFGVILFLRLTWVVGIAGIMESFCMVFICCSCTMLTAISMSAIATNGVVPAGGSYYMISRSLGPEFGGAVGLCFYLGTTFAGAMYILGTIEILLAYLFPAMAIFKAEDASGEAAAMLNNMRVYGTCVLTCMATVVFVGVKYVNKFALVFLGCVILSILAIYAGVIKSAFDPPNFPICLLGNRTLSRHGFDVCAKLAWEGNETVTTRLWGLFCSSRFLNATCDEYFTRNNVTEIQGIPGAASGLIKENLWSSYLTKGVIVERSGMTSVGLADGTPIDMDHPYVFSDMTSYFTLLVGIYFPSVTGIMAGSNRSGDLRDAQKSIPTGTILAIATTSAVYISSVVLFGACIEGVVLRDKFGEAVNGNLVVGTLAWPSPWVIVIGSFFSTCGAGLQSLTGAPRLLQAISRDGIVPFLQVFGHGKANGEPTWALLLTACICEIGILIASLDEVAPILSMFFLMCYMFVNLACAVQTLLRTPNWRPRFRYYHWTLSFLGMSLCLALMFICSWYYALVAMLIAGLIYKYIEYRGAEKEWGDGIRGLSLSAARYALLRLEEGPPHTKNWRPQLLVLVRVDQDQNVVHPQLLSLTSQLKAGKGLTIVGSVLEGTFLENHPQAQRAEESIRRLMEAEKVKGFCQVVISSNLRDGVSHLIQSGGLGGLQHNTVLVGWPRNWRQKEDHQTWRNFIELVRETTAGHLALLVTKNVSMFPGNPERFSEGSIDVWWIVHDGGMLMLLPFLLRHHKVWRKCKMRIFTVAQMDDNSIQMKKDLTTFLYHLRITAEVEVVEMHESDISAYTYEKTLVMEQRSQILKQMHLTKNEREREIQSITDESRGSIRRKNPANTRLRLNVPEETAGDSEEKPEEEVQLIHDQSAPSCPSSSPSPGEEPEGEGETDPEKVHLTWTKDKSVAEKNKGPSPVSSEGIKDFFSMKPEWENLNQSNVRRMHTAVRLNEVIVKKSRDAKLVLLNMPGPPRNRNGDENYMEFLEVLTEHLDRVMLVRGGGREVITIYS
Efflux pump inh: antifungal efflux pump inhibition, Nile Red retention | S. cerevisiae Candida pump triplex | inhibition, % at 10 µM | actives 0.44% (n = 330,000);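 active means plate passing quality check with inhibition over a set limit, or well fluorescence over plate mean plus 4 SD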;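 further: Nile Red retained in pooled yeast measured as flow cytometry median fluorescence; 0% = buffer negative control and 100% = Enniatin B positive control; higher means more Nile Red kept so more efflux inhibition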
Calb FLC: affects C. albicans growth with fluconazole; C. albicans CaCi-2 (fluconazole-resistant clinical isolate) + fluconazole, Alamar Blue growth, 48 h; growth inhibition, % (test concentration not listed); actives 0.57% (n = 300,000); AID 1979;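 active means growth inhibition above about 58% in most replicates, limit read from the data, passing the limit was not always enough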;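 further: all wells also contain fluconazole at 8 µg/ml as a sub-toxic cotreatment; 0% = median of DMSO wells and 100% = median of geldanamycin control wells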
* hit, by the source's call; ? = inconclusive; · = not tested or not shown. Rows were chosen to be rich in hits. Some 3.3% of all compounds tested hit in one or more screens of this group.

SMILES	PHOSPHO1 inh	Cardio protect	Cl transport mod	Efflux pump inh	Calb FLC
Cc1ccc(NC(=O)c2sc3ncn(CC(=O)N4CCN(c5ccccn5)CC4)c(=O)c3c2C)cc1Cl	64*	-4	·	0	-6
CC1(C)CC(=O)C2=C(C1)c1c(ccc3ccccc13)NC2c1ccc(C(=O)O)cc1 (configuration not stated)	7	-1	·	0	8
CCn1c(SCC(N)=O)nc2c(c1=O)C1(CCCC1)Cc1ccccc1-2	-27	-6	3.6*	0	9
CSc1ncnc2c1ncn2CCCNCc1ccc2c(c1)OCO2	·	11	·	·	·
CCN(CC)c1ccc(N=Cc2ccccc2[N+](=O)[O-])cc1	-11	-14	-0.42	0	12
Cc1cc(OCC(=O)N2CCOCC2)cc2oc(=O)c3ccccc3c12	-11	59*	-0.047	0	-5
CCOC(=O)C1CCN(S(=O)(=O)c2cn(C)c(=O)n(C)c2=O)CC1	8	-1	0.89	0	1
Oc1ccccc1/C=N/n1c(COc2ccccc2)n[nH]c1=S	33	2	·	0	-10
CC(C)[C@H](NC(=O)c1ccccc1Cl)C(=O)Nc1nc(-c2ccccn2)cs1	40	70*	-3.1	1	-5
COC(=O)c1ccc(CN2CCC(n3nccc3NC(=O)C3CCCC3)CC2)cc1	63*	3	·	0	-10
Cc1noc(C)c1S(=O)(=O)Nc1ccc2c(c1)C(=O)N([C@H](C)CO)C[C@H](C)[C@@H](CN(C)C(=O)NC1CCCCC1)O2	·	7	·	1	·
N#Cc1c(-c2cccnc2)c2c([nH]c1=S)CCCC2	74*	-1	·	0	2
Cn1nc(-c2ccccc2F)c2cc(C(=O)Nc3ccc4c(c3)OCCO4)sc21	7	56*	·	0	41
O=C1C2C3C=CC(O3)C2C(=O)N1N=Cc1ccc2c(c1)OCO2 (configuration not stated)	·	-4	·	·	·
O=C(c1cc2ccccc2oc1=O)N(Cc1ccco1)C1CCS(=O)(=O)C1 (configuration not stated)	-8	-12	-4.7*	0	-28
Cc1cc(C)c(S(=O)(=O)c2ccccc2Cl)c(=O)[nH]1	36	0	·	0	25
COCCCNc1nc2nonc2nc1N1CCC(C(C)N2CCOCC2)CC1 (configuration not stated)	70*	6	0.68	0	-7
CCn1c(O)c(N=NC(=O)CNc2ccc(C)cc2)c2ccccc21	-6	-1	1.6	0	9
COC(=O)c1ccc(CSc2nc3scc(-c4cccs4)c3c(=O)[nH]2)o1	72*	-12	-1.7	0	47
COc1ccc(C(=O)NC2CCN(CC(=O)NCc3ccccc3)CC2)cc1	37	1	·	0	-2
CCCCOc1ccc(-c2cc(C(F)(F)F)c(C#N)c(SCC(=O)O)n2)cc1	2	-3	-3.2	0	?
Cc1ccc(NC2=NC(c3ccc(O)cc3)n3c(nc(C)cc3=O)N2)cc1 (configuration not stated)	7	14	0.44	0	-3
O=C(NC(=S)NCc1ccc(Cl)cc1)c1ccco1	·	-3	·	0	·
c1ccc(-c2ccccc2OCCCN2CCCCCC2)cc1	-151	-7	1.8	0	90*
COc1ccc(C(=O)Nc2ccccc2C(=O)Nc2ccncc2)cc1	63*	-20	·	0	-11
SMILES	PHOSPHO1 inh	Cardio protect	Cl transport mod	Efflux pump inh	Calb FLC
C=CCCC(=O)N1CCC(n2nccc2NC(=O)c2ccccc2C)CC1	38	1	·	0	-1
Cc1cc(C(C#N)c2cccc(Cl)c2)n2ncnc2n1 (configuration not stated)	41	-18	-1.9	0	96*
S=c1[nH]nc(-c2ccccc2)o1	101*	14	-0.26	0	2
C=CCN(c1ccccc1Cl)S(=O)(=O)c1cc(C(=O)N2CCCC2)ccc1Cl	24	0	-1.4	0	2
Cc1cc(C)cc(NC(=O)CSCc2cc(=O)n3ccsc3n2)c1	12	6	·	0	5
C#CCN(C[C@@H]1[C@@H](OC(=O)NCc2ccccc2F)[C@@H](OC(=O)NCc2ccccc2F)Cn2c(=O)ccc(=O)n21)S(=O)(=O)c1ccc(C)cc1	·	-4	·	·	·
Cn1cnnc1SCC(=O)N/N=C/c1ccc(OCC(N)=O)cc1	42	1	0.69	0	-6
O=C(N/N=C/c1c[nH]c2ccccc12)C1CC(=O)N(c2ccccc2)C1 (configuration not stated)	73*	-1	0.15	0	-11
O=[N+]([O-])c1ccc(/C=N\NS(=O)(=O)c2ccc(F)cc2)o1	16	-2	·	0	-4
O=S1(=O)CCC(N=Cc2cc(Br)ccc2O)C1 (configuration not stated)	-15	70*	-0.49	0	7
O=C(CNc1cccc2ccccc12)N/N=C/c1ccc([N+](=O)[O-])cc1	3	-6	0.59	0	·
CC(NC(=O)CNC(=S)N(Cc1cccs1)C1CCCC1)c1ccccc1 (configuration not stated)	-7	-12	-0.22	0	-22
Cc1cc(C)nc(SCc2ccc(C(=O)N/N=C/c3ccccn3)cc2)n1	21	69*	-1.1	0	-21
CCOC(=O)C1CCCN(C(=O)Cc2ccc(OC)c(OC)c2)CC1 (configuration not stated)	·	-12	·	·	·
CCCC1=NN2C(=N)/C(=C\c3ccc(SCc4ccco4)o3)C(=O)N=C2S1	89*	-1	·	0	?
CCOc1ccc(NC(=O)COc2ccc(C(=O)NCC3CCCO3)cc2OC)cc1 (configuration not stated)	·	-1	·	0	·
Cc1cc(=O)oc2c(C)c(OCC(=O)N3CCC(C(=O)O)CC3)ccc12	3	-2	·	0	-1
CCOc1cc(C(=O)N=c2sccn2C)ccc1OC(F)F	23	-1	·	-1	21
Cc1ccn2cc(CCNS(=O)(=O)c3ccc(F)c(C(F)(F)F)c3)nc2c1	6	7	0.039	0	-4
O=C(NNC(=S)Nc1ccccc1)c1cccc(Br)c1	89*	-12	3.3*	0	19
COc1cc(C2C(C#N)=C(C)NC3=C2C(=O)c2ccccc23)cc(OC)c1OC (configuration not stated)	-18	128*	·	0	·
Cc1c(NC(=O)c2noc3c2CCc2ccccc2-3)c(=O)n(-c2ccccc2)n1C	·	-9	-3.3*	1	8
COc1ccc(-c2n(CC(=O)OC3CC(C)CCC3C(C)C)c3ccccc3[n+]2C)cc1 (configuration not stated)	49	-34	-0.41	·	95*
Cc1ccccc1N=Nc1c(C)[nH]n(C(N)=S)c1=O	3	2	11*	0	27
COc1ccc(CN(CCC#N)C(=S)NC(=O)c2ccccc2)cc1	10	8	17*	0	11
Cc1csc(SCc2nc3sc4c(c3c(=O)[nH]2)CCC4)n1	-8	52*	0.47	·	14
O=C(NC(=S)Nc1ccc2ncccc2c1)c1ccccc1	-56	-6	0.66	0	13
Cc1ccc(C(=O)CCC(=O)NNC(=O)c2ccccc2O)cc1	·	22	·	0	·
Cc1cccc(NCc2ccc(O)c3ncccc23)c1	40	58*	1.2	0	?
COc1ccc(C2NN=C(c3ccc(C)cc3)S2)cc1OC (configuration not stated)	28	-24	·	0	-20
